Measurements from PubChem BioAssay (NCATS).
Records with an inconclusive call do not appear. Unmarked numbers belong to inactive results. The source made the active and inactive calls. Calls follow the shape of the dose curve; as a rule, active = well fitted inhibition curve with a large enough effect; inconclusive = small, poorly fitted or top-dose-only effect; inactive = no such curve, though single readings can be large or run the other way.

What follows are compounds tested against Rap guanine nucleotide exchange factor 3 (Homo sapiens) (UniProt O95398) (assay: Confirmatory qHTS for antagonist of cAMP-regulated guanine nucleotide exchange factor 3 (EPAC1) (AID 1645880; also: nearly all actives have a fitted effect of over 55% in size;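 as to activity, negative = inhibition: plate controls were DMSO only for no effect and full effect of the ATA control for full effect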)). Settings: EPAC1 Rap1B-BODIPY-GDP exchange, fluorescence; activity, negative = inhibition: at 115 µM (top of the series).
Sequence of Rap guanine nucleotide exchange factor 3 (Homo sapiens) (O95398 whole entry, looked up): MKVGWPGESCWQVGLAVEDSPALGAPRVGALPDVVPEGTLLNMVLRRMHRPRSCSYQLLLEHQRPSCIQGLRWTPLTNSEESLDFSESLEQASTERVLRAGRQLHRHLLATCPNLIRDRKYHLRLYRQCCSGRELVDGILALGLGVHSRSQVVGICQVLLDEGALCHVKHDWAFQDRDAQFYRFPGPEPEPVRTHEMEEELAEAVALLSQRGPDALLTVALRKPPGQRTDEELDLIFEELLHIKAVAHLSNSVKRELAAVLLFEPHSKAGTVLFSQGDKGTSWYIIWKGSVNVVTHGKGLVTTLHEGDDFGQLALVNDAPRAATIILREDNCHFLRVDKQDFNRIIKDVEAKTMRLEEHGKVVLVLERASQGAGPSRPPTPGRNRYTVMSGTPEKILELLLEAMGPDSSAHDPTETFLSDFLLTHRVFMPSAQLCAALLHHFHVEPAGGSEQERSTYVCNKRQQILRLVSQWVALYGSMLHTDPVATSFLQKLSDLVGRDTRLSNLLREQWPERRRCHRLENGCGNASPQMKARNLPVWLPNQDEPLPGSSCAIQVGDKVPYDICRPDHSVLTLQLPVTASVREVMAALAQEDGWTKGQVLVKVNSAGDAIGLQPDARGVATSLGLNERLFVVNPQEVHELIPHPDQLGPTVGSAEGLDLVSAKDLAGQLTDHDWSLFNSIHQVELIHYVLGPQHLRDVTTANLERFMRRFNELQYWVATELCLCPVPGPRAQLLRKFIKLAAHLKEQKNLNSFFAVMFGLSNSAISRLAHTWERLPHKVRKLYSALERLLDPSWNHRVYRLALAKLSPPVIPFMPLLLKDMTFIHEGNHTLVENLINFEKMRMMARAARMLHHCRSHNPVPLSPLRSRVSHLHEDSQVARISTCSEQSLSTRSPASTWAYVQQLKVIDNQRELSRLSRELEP
Method in brief: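 Nucleotide exchange uses 100 nM EPAC1, 250 nM RAP1B-BODIPY-GDP and 50 uM GDP, with compounds in a concentration-titration series. After 5 min at room temperature, fluorescence (480 nm ex/540 nm em) is read every 5 min for 30 min. Data are normalized to control ATA and DMSO.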
Potency is read from the fitted curve at half-maximal effect.

Row | SMILES | activity, negative = inhibition [%] | Potency
1 | COC(=O)c1sc(S(=O)(=O)N2CCCCC2C)c(C(=O)OC)c1C (stereo not drawn) | -35 | –
2 | CCN1CCc2c(sc(NC(=O)Nc3ccc(Cl)c(Cl)c3)c2C(N)=O)C1 | 46.9 | –
3 | Cc1ccc(-c2nc3ccc(C)cn3c2CC2CCCCC2)cc1 | -27.2 | –
4 | CCSC1=NSC2=NC(=O)/C(=C\c3coc4ccccc4c3=O)C(=N)N12 | 24.5 | –
5 | N=C1/C(=C\c2coc3ccccc3c2=O)C(=O)N=C2SC=CN12 | 34.1 | –
6 | COc1cccc(/C(O)=C/c2nc3ccc(C(=O)NCCc4cccc(C)c4)cc3[nH]c2=O)c1 | -2.3 | –
7 | N#Cc1cc(Br)ccc1N=C1CCCN1c1ccccc1 | -16.5 | –
8 | CCOC(=O)c1ccc2[nH]cc(C(C)=O)c(=O)c2c1 | 0.155 | –
9 | O=C1C=C(c2c(O)ccc3ccccc23)c2ccccc2C1=O | – | 67.5 µM (active)
10 | COC(=O)c1ccc(Cn2nc(-c3cc(C)ccc3C)ccc2=O)cc1 | -22.7 | –
11 | COc1ccc(C(=O)Nc2nc(-c3ccc(OC)cc3)c(-c3ccc([N+](=O)[O-])cc3)s2)cc1 | -20.9 | –
12 | COc1ccc2c(c1)C(=O)CCC2c1ccccc1 (stereo not drawn) | -29.3 | –
13 | COc1ccccc1N1N=C(C(=O)c2ccccc2)C2C(=O)N(c3ccc(Br)cc3)C(=O)C21 (stereo not drawn) | 27.3 | –
14 | COc1ccc(-c2nn(-c3ccccc3)cc2/C=C2/SC(=S)N(CCC(=O)O)C2=O)cc1 | 9.36 | –
15 | CN(C(=O)c1cc2c(cc1Br)OCO2)c1cccc2ccccc12 | -15.7 | –
16 | CCN1C(=O)C(=CC=CN(C)c2ccccc2)SC1=S | 40.4 | –
17 | CNC(=O)c1csc(Cc2c(Cl)sc3ccc(Cl)cc23)n1 | -62.5 | –
18 | O=C(NCCOc1ccccc1F)c1ccccc1SCc1ccc(F)cc1 | -22.3 | –
19 | COc1ccc2c(c1)CCC1C2=NN(/C(C)=C/C(C)=O)C1c1cccc(F)c1 (stereo not drawn) | -12.8 | –
20 | Cc1ccc(N=Cc2c(O)n(-c3nccs3)c(=O)c3ccccc23)c(C)c1 | 53.9 | –

Row | SMILES | activity, negative = inhibition [%] | Potency
21 | O=C(NCc1cccc(F)c1)c1cccc2c1C(=O)c1ccc(N3CCOCC3)cc1S2(=O)=O | -16.4 | –
22 | CC(C)CC1=NN2C(=N)/C(=C\c3coc4ccccc4c3=O)C(=O)N=C2S1 | 35.8 | –
23 | Cc1cccc(N2CCN(S(=O)(=O)c3ccc4c(c3)CCN4C(=O)CCC(=O)O)CC2C)c1 (stereo not drawn) | – | 47.8 µM (active)
24 | COc1ccc(CCNC(=S)N2CCN(S(=O)(=O)c3ccc(F)cc3)CC2)cc1 | 1.76 | –
25 | CC[n+]1ccc(/C=C/c2c[nH]c3ccccc23)cc1 | 1.19 | –
26 | Brc1ccc(CSc2nccn2-c2ccccc2)cc1 | -19.3 | –
27 | CC(=O)CCc1oc2c([N+](=O)[O-])cccc2c1-c1ccc(C)o1 | -25.1 | –
28 | COc1ccc(C(=O)N(CCc2ccccc2)Cc2cccs2)c(OC)c1 | -27 | –
29 | Cc1ccc(S(=O)(=O)/N=C2\C=C(NS(=O)(=O)c3ccccc3)C(=O)c3ccccc32)cc1 | – | 26.9 µM (active)
30 | COc1ccc(NC(=O)NS(=O)(=O)c2ccc(C)cc2)cn1 | 12.2 | –
31 | CCN1CCN(c2ccc(S(=O)(=O)N3CCCCC3)cc2NC(=O)c2cccc(OC(F)F)c2)CC1 | -19.2 | –
32 | O=C1CC2(CCN(S(=O)(=O)c3ccccc3F)CC2)Oc2ccccc21 | 3.5 | –
33 | Oc1ccc(N=Cc2sc3ccccc3c2Cl)cc1 | -22 | –
34 | COc1ccccc1C(=O)Oc1ccc2c(c1)O/C(=C\c1ccncc1)C2=O | -12.4 | –
35 | O=C(NC1CCCC1)c1cccc2c1C(=O)c1ccc(N3CCCCC3)cc1S2(=O)=O | 6.8 | –
36 | O=C1/C(=C\c2cc(Cl)c(O)c(Cl)c2)SC(=S)N1Cc1ccccc1 | 20.1 | –
37 | CC(C)N1CCc2c(sc(NC(=O)c3ccc(C(=O)c4ccccc4)cc3)c2C(N)=O)C1 | -7.86 | –
38 | O=S(=O)(c1ccc(Cl)c2ccccc12)N1CCCC1 | -16.3 | –
39 | COc1ccc(C2CC(c3cccs3)=NN2c2ccc(C=O)cc2)cc1 (stereo not drawn) | 26 | –

The compounds below were run against Rap guanine nucleotide exchange factor 4 (Homo sapiens) (UniProt Q8WZA2) (assay: Confirmatory qHTS for antagonist of cAMP-regulated guanine nucleotide exchange factor 4 (EPAC2) (AID 1645885; also: nearly all actives have a fitted effect of over 25% in size; as to activity change, negative = inhibition: % is scaled to controls: 0 for no effect and ±100 for the full control effect)). Settings: EPAC2 Rap1B-BODIPY-GDP exchange fluorescence, biochemical; series mostly up to 12.7 µM; activity change, negative = inhibition: at the top concentration.
Sequence of Rap guanine nucleotide exchange factor 4 (Homo sapiens) (Q8WZA2 whole entry, looked up): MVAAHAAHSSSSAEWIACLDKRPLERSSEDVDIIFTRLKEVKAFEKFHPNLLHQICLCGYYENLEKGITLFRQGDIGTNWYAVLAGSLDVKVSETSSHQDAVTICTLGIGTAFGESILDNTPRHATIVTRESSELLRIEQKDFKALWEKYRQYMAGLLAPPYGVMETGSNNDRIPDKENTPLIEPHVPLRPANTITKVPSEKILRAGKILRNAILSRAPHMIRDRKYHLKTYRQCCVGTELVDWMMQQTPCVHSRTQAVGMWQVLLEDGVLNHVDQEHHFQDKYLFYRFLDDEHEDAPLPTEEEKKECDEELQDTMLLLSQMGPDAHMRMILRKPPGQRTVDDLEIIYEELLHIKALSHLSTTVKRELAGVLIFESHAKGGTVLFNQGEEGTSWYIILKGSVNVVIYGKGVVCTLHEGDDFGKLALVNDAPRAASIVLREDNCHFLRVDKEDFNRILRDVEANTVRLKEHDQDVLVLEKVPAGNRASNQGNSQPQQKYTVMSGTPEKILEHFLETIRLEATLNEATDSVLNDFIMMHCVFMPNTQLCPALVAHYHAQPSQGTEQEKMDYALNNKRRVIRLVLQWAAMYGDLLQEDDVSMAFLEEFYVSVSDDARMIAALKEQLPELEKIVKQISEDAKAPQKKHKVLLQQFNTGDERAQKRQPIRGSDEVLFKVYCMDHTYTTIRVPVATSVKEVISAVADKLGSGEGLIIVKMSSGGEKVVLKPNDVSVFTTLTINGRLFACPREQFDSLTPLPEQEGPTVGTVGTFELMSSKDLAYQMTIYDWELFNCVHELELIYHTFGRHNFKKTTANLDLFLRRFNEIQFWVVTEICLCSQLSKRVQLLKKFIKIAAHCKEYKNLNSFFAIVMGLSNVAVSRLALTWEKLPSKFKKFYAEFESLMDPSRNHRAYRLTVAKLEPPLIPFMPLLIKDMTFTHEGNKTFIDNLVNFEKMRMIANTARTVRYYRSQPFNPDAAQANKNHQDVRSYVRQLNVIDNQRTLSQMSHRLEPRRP

Row | SMILES | Potency | activity change, negative = inhibition | outcome
40 | COC(=O)c1sc(S(=O)(=O)N2CCCCC2C)c(C(=O)OC)c1C (stereo not drawn) | 53.6 µM (active) | – | –
41 | CCN1CCc2c(sc(NC(=O)Nc3ccc(Cl)c(Cl)c3)c2C(N)=O)C1 | 84.9 µM (active) | – | –
42 | Cc1ccc(-c2nc3ccc(C)cn3c2CC2CCCCC2)cc1 | – | -19.9% [at 114 µM] | –
43 | CCSC1=NSC2=NC(=O)/C(=C\c3coc4ccccc4c3=O)C(=N)N12 | – | 16% | –
44 | N=C1/C(=C\c2coc3ccccc3c2=O)C(=O)N=C2SC=CN12 | – | 6.63% | –
45 | COc1cccc(/C(O)=C/c2nc3ccc(C(=O)NCCc4cccc(C)c4)cc3[nH]c2=O)c1 | – | 13.8% [at 114 µM] | –
46 | N#Cc1cc(Br)ccc1N=C1CCCN1c1ccccc1 | 3.01 µM (active) | – | –
47 | CCOC(=O)c1ccc2[nH]cc(C(C)=O)c(=O)c2c1 | – | -1.84% [at 114 µM] | –
48 | O=C1C=C(c2c(O)ccc3ccccc23)c2ccccc2C1=O | 47.8 µM (active) | – | –
49 | COC(=O)c1ccc(Cn2nc(-c3cc(C)ccc3C)ccc2=O)cc1 | – | – | inactive
50 | COc1ccc(C(=O)Nc2nc(-c3ccc(OC)cc3)c(-c3ccc([N+](=O)[O-])cc3)s2)cc1 | – | 1.8% [at 114 µM] | –
51 | COc1ccc2c(c1)C(=O)CCC2c1ccccc1 (stereo not drawn) | – | 36.5% [at 114 µM] | –
52 | COc1ccccc1N1N=C(C(=O)c2ccccc2)C2C(=O)N(c3ccc(Br)cc3)C(=O)C21 (stereo not drawn) | – | 6.18% [at 114 µM] | –
53 | COc1ccc(-c2nn(-c3ccccc3)cc2/C=C2/SC(=S)N(CCC(=O)O)C2=O)cc1 | – | -6.76% [at 114 µM] | –
54 | CN(C(=O)c1cc2c(cc1Br)OCO2)c1cccc2ccccc12 | – | 41% [at 114 µM] | –
55 | CCN1C(=O)C(=CC=CN(C)c2ccccc2)SC1=S | – | 6.25% | –
56 | CNC(=O)c1csc(Cc2c(Cl)sc3ccc(Cl)cc23)n1 | – | – | inactive
57 | O=C(NCCOc1ccccc1F)c1ccccc1SCc1ccc(F)cc1 | 10.7 µM (active) | – | –
58 | COc1ccc2c(c1)CCC1C2=NN(/C(C)=C/C(C)=O)C1c1cccc(F)c1 (stereo not drawn) | 84.9 µM (active) | – | –
59 | Cc1ccc(N=Cc2c(O)n(-c3nccs3)c(=O)c3ccccc23)c(C)c1 | – | 16.1% | –

Row | SMILES | Potency | activity change, negative = inhibition | outcome
60 | O=C(NCc1cccc(F)c1)c1cccc2c1C(=O)c1ccc(N3CCOCC3)cc1S2(=O)=O | – | -10.2% [at 114 µM] | –
61 | CC(C)CC1=NN2C(=N)/C(=C\c3coc4ccccc4c3=O)C(=O)N=C2S1 | – | 51.7% | –
62 | Cc1cccc(N2CCN(S(=O)(=O)c3ccc4c(c3)CCN4C(=O)CCC(=O)O)CC2C)c1 (stereo not drawn) | – | -24.3% [at 114 µM] | –
63 | COc1ccc(CCNC(=S)N2CCN(S(=O)(=O)c3ccc(F)cc3)CC2)cc1 | – | 22.8% [at 114 µM] | –
64 | CC[n+]1ccc(/C=C/c2c[nH]c3ccccc23)cc1 | – | 18.9% [at 114 µM] | –
65 | Brc1ccc(CSc2nccn2-c2ccccc2)cc1 | – | 16.4% [at 114 µM] | –
66 | CC(=O)CCc1oc2c([N+](=O)[O-])cccc2c1-c1ccc(C)o1 | – | 4.16% [at 114 µM] | –
67 | COc1ccc(C(=O)N(CCc2ccccc2)Cc2cccs2)c(OC)c1 | – | – | inactive
68 | Cc1ccc(S(=O)(=O)/N=C2\C=C(NS(=O)(=O)c3ccccc3)C(=O)c3ccccc32)cc1 | 16.9 µM (active) | – | –
69 | COc1ccc(NC(=O)NS(=O)(=O)c2ccc(C)cc2)cn1 | – | 27.3% [at 114 µM] | –
70 | CCN1CCN(c2ccc(S(=O)(=O)N3CCCCC3)cc2NC(=O)c2cccc(OC(F)F)c2)CC1 | – | -4.95% [at 114 µM] | –
71 | O=C1CC2(CCN(S(=O)(=O)c3ccccc3F)CC2)Oc2ccccc21 | – | 28.4% [at 114 µM] | –
72 | Oc1ccc(N=Cc2sc3ccccc3c2Cl)cc1 | – | -13.1% [at 114 µM] | –
73 | COc1ccccc1C(=O)Oc1ccc2c(c1)O/C(=C\c1ccncc1)C2=O | 84.9 µM (active) | – | –
74 | O=C(NC1CCCC1)c1cccc2c1C(=O)c1ccc(N3CCCCC3)cc1S2(=O)=O | – | 12.4% [at 114 µM] | –
75 | O=C1/C(=C\c2cc(Cl)c(O)c(Cl)c2)SC(=S)N1Cc1ccccc1 | – | 61.7% [at 114 µM] | –
76 | CC(C)N1CCc2c(sc(NC(=O)c3ccc(C(=O)c4ccccc4)cc3)c2C(N)=O)C1 | – | – | inactive
77 | O=S(=O)(c1ccc(Cl)c2ccccc12)N1CCCC1 | – | 49.7% [at 114 µM] | –
78 | COc1ccc(C2CC(c3cccs3)=NN2c2ccc(C=O)cc2)cc1 (stereo not drawn) | – | 25% [at 114 µM] | –
